Screening results from PubChem.
An excerpt weighted towards active compounds, which were near 7% of everything screened.
GRIN3A LBD mod: modulators (binders) of human NR3A ligand-binding domain; NR3A LBD differential scanning fluorimetry, Tm shift; 0% = protein alone, 100% = glycine-bound protein; Tm shift relative to glycine control, % at 25 µM; actives 2.5% (n = 340,000);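 active = melting temperature shift of at least 10% of the positive control shift, at one fixed dose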
AHR act: activates the human aryl hydrocarbon receptor | activation, % at 5 µM | AID 2796 | actives 2.5% (n = 320,000) | AHR-responsive luciferase reporter cells, luminescence; in the data active = activation above about 47%
ADAM10 inh: ADAM10 inhibition, QFRET primary screen. actives 0.62% (n = 370,000). AID 720582. recombinant ADAM10, EDANS/DABCYL FRET peptide cleavage, 3 h. O14672. inhibition, % at 7 µM;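 active = inhibition above a per-campaign cutoff equal to the mean of compounds falling between control-based bounds plus 3 SD, cut at about 20% in these data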
Target sequence (O14672 214-748 limits assumed): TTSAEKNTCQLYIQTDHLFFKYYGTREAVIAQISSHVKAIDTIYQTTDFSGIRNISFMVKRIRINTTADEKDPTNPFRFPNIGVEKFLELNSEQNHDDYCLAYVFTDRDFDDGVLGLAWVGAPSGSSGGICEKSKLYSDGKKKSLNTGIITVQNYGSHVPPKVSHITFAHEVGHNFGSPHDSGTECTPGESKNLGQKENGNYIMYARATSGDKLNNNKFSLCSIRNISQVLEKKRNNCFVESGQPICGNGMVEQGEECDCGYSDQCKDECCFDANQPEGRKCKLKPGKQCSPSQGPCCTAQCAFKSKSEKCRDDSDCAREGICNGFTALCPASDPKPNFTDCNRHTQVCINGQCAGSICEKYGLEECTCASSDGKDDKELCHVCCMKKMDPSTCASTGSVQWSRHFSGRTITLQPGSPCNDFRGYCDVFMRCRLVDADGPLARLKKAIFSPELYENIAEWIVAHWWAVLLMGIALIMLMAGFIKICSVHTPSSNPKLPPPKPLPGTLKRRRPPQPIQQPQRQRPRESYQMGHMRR
ADAM17 inh: inhibitors of human ADAM17; P78536; actives 0.83% (n = 370,000); inhibition, % at 6.95 µM; recombinant ADAM17, EDANS/DABCYL FRET peptide cleavage;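 active = inhibition above the mean of compounds lying between control limits plus 3 SD, set per campaign, cut at about 8.5% in these data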
proKLK7 act: activates the human kallikrein-7 zymogen | activation, % at 7 µM | actives 0.9% (n = 370,000) | purified proKLK7, EDANS-DABCYL substrate fluorescence; 100% is mature enzyme control, 0% vehicle | P49862;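 active = activation above the mean of all tested compounds plus 3 SD, computed per campaign excluding outliers beyond control limits, cut at about 13% in these data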
rCAG binder: binds r(CAG) RNA repeats; r(CAG) RNA repeat, TO-PRO-1 dye displacement fluorescence; inhibition, % at 3 µM; actives 1.3% (n = 370,000); AID 651821;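 active = inhibition above the plate cutoff, the mean of all test compounds on that plate plus 3 SD, cut at about 35% in these data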;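 note: higher means more dye released from RNA so lower well fluorescence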
AHR act confirm: human AHR activation, confirmation. AID 2845. actives 87% (n = 2,300). shares compounds with AHR act. human cells, AHR-responsive luciferase reporter, luminescence. activation, % at 9 µM; in the data active = activation above about 49%;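 note: HepG2 hepatoma cells carrying a DRE-driven firefly luciferase reporter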
PXR act counter: activates human PXR in AHR activator counter-screen; shares compounds with AHR act; cell-based PXR reporter, luciferase luminescence; activation, % at 11.6 µM; actives 88% (n = 2,300); AID 434939; in the data active = activation above about 11%;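 note: human hepatoma DPX-2 cells expressing full-length human PXR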
rCAG bind conf: r(CAG) RNA repeat binding, confirmation. shares compounds with rCAG binder. TO-PRO-1 dye displacement fluorescence. inhibition, % at 3 µM. actives 70% (n = 4,300). AID 652065;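 active = inhibition above a per-plate cutoff, the mean inhibition of sample wells plus 3 SD, cut at about 35% in these data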;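 note: loss of TO-PRO-1 fluorescence as compound displaces dye from 1x1 AA loop RNA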
DNA CAG counter: DNA CAG dye complex inhibition counter-screen; AID 652068; actives 94% (n = 4,300); shares compounds with rCAG binder; d(CAG) DNA oligo TO-PRO-1 dye displacement, fluorescence; inhibition, % at 3 µM;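 active = inhibition above its plate's cutoff, the mean test-well inhibition plus 3 SD, cut at about 4.8% in these data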;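 note: hits displace the dye from DNA and so lower well fluorescence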
proKLK7 act conf: proKLK7 activation, confirmation; shares compounds with proKLK7 act; purified proKLK7, EDANS-DABCYL substrate fluorescence; scaled: vehicle 0, mature enzyme 100; activation, % at 7 µM; actives 68% (n = 3,200); AID 686949;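 active = activation, as change over the incubation, above the mean of all tested compounds plus 3 SD, cut at about 13% in these data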
EDANS interfere: counter-screen for kallikrein-7 activators: EDANS-DABCYL optical interference | AID 686952 | activation, % at 7 µM | actives 80% (n = 3,200) | shares compounds with proKLK7 act | EDANS-DABCYL substrate fluorescence interference, no enzyme, 4 h; solvent 0%, active enzyme control 100%;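 active = activation above the all-compound mean plus 3 SD, ignoring values outside control-based bounds, cut at about 4.8% in these data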;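 note: value is the 4 h activation minus the activation read at time zero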
Hits are given with their value; – = inactive; · = no result shown.

SMILES	GRIN3A LBD mod	AHR act	ADAM10 inh	ADAM17 inh	proKLK7 act	rCAG binder	AHR act confirm	PXR act counter	others
CC(C)CSC1=NSC2=NC(=O)/C(=C\c3coc4ccccc4c3=O)C(=N)N12	–	81	–	–	–	61	–	18	rCAG bind conf=59;DNA CAG counter=55
O=[N+]([O-])c1cc(Cc2ccccc2)cc(C=Nc2ccc(N3CCOCC3)cc2)c1O	–	–	·	·	·	·	·	·
CC(=O)N1CCc2cc(S(=O)(=O)NC3CCN(C(=O)OCc4ccccc4)CC3)ccc21	·	·	–	–	–	–	·	·
C/C=C/COC(=O)c1[nH]c2c(c1C)C(=O)CC(c1ccco1)C2 (stereo not given)	–	116	–	–	–	38	–	197	rCAG bind conf=–;DNA CAG counter=9.4
CN1C(=O)/C(=C/c2ccccc2OCc2cccc(F)c2)NC1=S	–	97	–	–	–	–	74	35
CCOC(=O)Cc1cc(-c2ccc(O)cc2)nc2ccc3ccccc3c12	18	102	–	–	–	–	92	·
COc1ccc(C(=O)COC(=O)c2sc(C)nc2C)cc1F	–	–	–	–	–	–	·	·
Oc1c(-c2cc(-c3ccco3)[nH]n2)ccc2ccccc12	21	116	–	–	–	–	149	13
CCCC(=O)OC[C@H]1CN(C2CCCC2)S(=O)(=O)c2c(Oc3ccc(F)cc3)cccc2O1	·	·	–	–	–	–	·	·
COc1ccccc1NC(=O)Nc1cccnc1	–	122	–	–	–	–	93	·
CC1=C(C(=O)N(C(C)C)C(C)C)CC(CC(=O)NC2CCCC2)C(=O)N1Cc1ccc(F)cc1 (stereo not given)	·	·	–	–	–	–	·	·
CCOc1ccc2nc(NC(=O)Nc3cccs3)sc2c1	26	96	–	–	–	64	90	12	rCAG bind conf=–;DNA CAG counter=28
CCn1c(-c2csc3c2CCCC3)n[nH]c1=S	–	–	–	–	–	–	·	·
NNc1nc2sc3c(c2c(=O)[nH]1)CCc1ccccc1-3	–	133	–	–	–	44	78	·	rCAG bind conf=–;DNA CAG counter=8.4
COc1cc(NC(=O)c2ccccc2)c(OC)cc1NC(C)=O	–	86	–	–	–	–	113	11
CNc1cc(C(=O)Nc2cccc(OCc3ccccc3)c2)ncn1	·	·	–	–	–	–	·	·
O=C(/C=C\c1ccccc1)Nc1nccs1	–	111	–	–	17	–	73	21	proKLK7 act conf=–;EDANS interfere=–
COc1ccc(S[C@]2(C(=O)N(C)C)CC(=O)N(S(=O)(=O)c3ccc(F)cc3)[C@@H]2c2ccc(OC)cc2)cc1	·	·	–	–	–	–	·	·
S=c1[nH]nc(-c2cc(-c3ccccc3)n[nH]2)n1/N=C/c1cccs1	–	132	–	–	–	35	128	39	rCAG bind conf=39;DNA CAG counter=10
NC1=NC(=O)/C(=C/c2cn(Cc3ccccc3)c3ccccc23)S1	–	116	–	–	–	44	87	25	rCAG bind conf=–;DNA CAG counter=11
CCOc1ccc(C(=O)CSc2nnc(SCc3ccc(Cl)cc3)s2)cc1	·	·	–	–	–	–	·	·
Cn1ncc2c(Nc3ccc(Br)cc3)nc(Nc3ccc(Br)cc3)nc21	·	112	–	–	–	49	104	13	rCAG bind conf=–;DNA CAG counter=13
CCOc1ccc(-c2cc(C)n3nc(C(N)=O)cc3n2)cc1	–	79	–	–	30	–	68	·	proKLK7 act conf=49;EDANS interfere=56
O=C(Nc1cccnc1)Nc1cc(Cl)cc(Cl)c1	21	113	–	–	–	–	62	·
COc1ccc([N+](=O)[O-])cc1N1C(=O)c2cccnc2C1=O	–	–	–	–	–	–	·	·
SMILES	GRIN3A LBD mod	AHR act	ADAM10 inh	ADAM17 inh	proKLK7 act	rCAG binder	AHR act confirm	PXR act counter	others
COc1ccc(NC(=O)c2ccc(Cl)nc2)cc1S(=O)(=O)N1CCOCC1	–	92	–	–	–	–	102	21
O=C(CC1Nc2ccccc2NC1=O)Nc1ccc2c(c1)OCO2 (stereo not given)	–	153	–	–	–	–	137	24
O=c1c2ccccc2cnn1-c1ccc(Br)cc1	–	136	–	–	–	–	109	38
S=c1[nH]nc(-c2cc3c(s2)-c2ccccc2CC3)o1	–	93	–	–	39	48	116	23	proKLK7 act conf=70;EDANS interfere=70
COC(=O)[C@]12C[C@H](CC(=O)NCc3ccc(C)o3)C(=O)N(Cc3ccc4c(c3)OCO4)C1=C[C@H](COCc1ccccc1)O[C@@H]2C	·	·	–	–	–	–	·	·
CCN(CC)CCCNc1oc(-c2ccccc2[N+](=O)[O-])nc1C#N	–	–	–	–	–	–	·	·
O=C(Nc1ccccc1C(=O)NCCc1ccccc1)c1ccco1	16	110	–	–	–	–	102	42
NC(=O)C1CCN(c2nc(-c3ccc(OCc4ccccc4)cc3)cs2)CC1	·	·	–	–	·	·	·	·
CC(C)C[C@@H]1COc2cc(Br)ccc2S(=O)(=O)N1Cc1cn(Cc2ccc(Br)cc2)nn1	·	·	–	–	–	–	·	·
O=C1C=C(c2ccccc2)C[C@@H](c2ccc(Cl)cc2)C1	–	–	–	–	–	–	·	·
O=C(NCc1ccc(Cl)cc1)OCCN1C(=O)CCC12CCC(c1ccccc1)CC2 (stereo not given)	·	·	–	–	–	–	·	·
Cc1ccc(/C(O)=C2/C(=O)C(=O)N(CC(=O)O)C2c2ccc([N+](=O)[O-])cc2)cc1 (stereo not given)	–	–	–	–	–	–	·	·
O=C(Nc1nc2c(s1)CCc1ccccc1-2)c1cccs1	–	85	–	–	14	–	158	20	proKLK7 act conf=–;EDANS interfere=15
Cn1cc(C(=O)C(=O)NC2CCCCC2)c2ccccc21	–	–	–	–	–	–	·	·
Nc1nc(N)c2c(ccc3c2ccn3Cc2cccc([N+](=O)[O-])c2)n1	·	·	–	–	–	–	·	·
